Compound activity (PubChem BioAssay)
Tg IFNy HTS: inhibitors of Toxoplasma gondii growth with IFN-gamma | Toxoplasma gondii growth in IFN-gamma-treated host cells; stronger effect = lower value | actives 3.8% (n = 69,000) | activity change, negative = inhibition, % (test concentration not listed); in the data active means activity change below about -70%, passing the limit was not always enough;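 further: host cells are HeLa cells infected with Toxoplasma gondii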
A number is an active result; n = inactive. The entries come from a sample that favours hits as a whole.

SMILES | Tg IFNy HTS
CN1CCOCC2(CCC(CNS(=O)(=O)c3ccccc3)O2)C1 (centres undefined) | n
COc1cccc(-c2nc3c(s2)CN(S(=O)(=O)c2ccc(CC(C)C)cc2)CC3)c1 | n
CN(C)CCNC(=O)Cn1ncc2c(N3CCN(c4ccccn4)CC3)ncnc21 | n
CC(C)CC(NC(=O)c1cnccn1)c1nnc2n1CCNCC2 (centres undefined) | n
O=C(O)Cn1cc(CN2CCOCC2)c2ccccc21 | n
Clc1ccccc1CSc1nc(NC2CCCCC2)c2ccccc2n1 | n
CCCCOc1cc(C(=O)OCCN(CC)CC)ccc1N | n
COCc1cncc2c1CCN(C(=O)c1ccc[nH]1)C2 | n
C=CCN1CCO[C@H]2CN(C(=O)c3cc(C)oc3C)CC[C@@H]2C1 | n
COc1ccccc1CNc1nc(-c2nnc(-c3ccc(C)cc3)o2)nc2ccccc12 | n
O=C(N/C=C/c1ccsc1)Sc1cc(C(F)(F)F)cc(C(F)(F)F)c1 | n
COc1cccc(NC(=O)Nc2ccc3c(c2)C(=O)N(C)C[C@@H](OC)[C@H](C)CN[C@H](C)CO3)c1 | n
CCOC(=O)C1CCN(Cc2c[nH]c3ccccc23)CC1 | n
Nc1nc(Nc2ccc3c(c2)CC[C@@H](N2CCCC2)CC3)nn1-c1cc2c(nn1)-c1ccccc1CCC2 | -76
Cc1cc(OCc2nc3ccccc3[nH]2)ccc1C(C)C | -87
C[C@H](CO)N1C[C@H](C)[C@@H](CN(C)Cc2cccc3c2OCCCO3)OCc2cnnn2CCCC1=O | n
O=C(Nc1cccc(Cl)c1)N[C@H]1CC[C@H](CCn2cc(Cc3ccccc3)nn2)O[C@H]1CO | n
COCCN1C(=O)CC[C@H]2[C@H]1CCN2C(=O)N(C)C | n
CCn1c(CNC(=O)c2sc3ncnc(N4CCCC4)c3c2C)nc2ccccc21 | n
CC(C)(C)c1cc(-c2cc(C(C)(C)C)c(O)c(C(C)(C)C)c2)cc(C(C)(C)C)c1O | n
O=C(CCn1cnc2ccccc2c1=O)NCCc1cc(Cl)c2c(c1)OCCO2 | n
COC(=O)C1CN(Cc2ccccc2)CCC1=O (centres undefined) | n
CCN(CC)C(=O)[C@@H]1C[C@@H](N)CN1S(=O)(=O)c1cccnc1 | n
c1ccc(-c2nnc(-c3nc(NCCN4CCOCC4)c4ccccc4n3)o2)cc1 | n
CCCc1c(-c2nc(-c3ccc(C(C)(C)C)cc3)no2)cnn1-c1ccccc1 | -96.8
SMILES | Tg IFNy HTS
Cc1oc(C2CCN(C(=O)Nc3ccc(F)cc3)CC2)nc1C(=O)N(C)C | n
Cc1ccc(-c2nc(C)c(CCNC(=O)C(=O)Nc3c(C)cccc3C)s2)cc1 | n
Cc1ccc(-n2nc(C(C)(C)C)cc2NC(=O)Nc2ccc(OCCN3CCOCC3)c3ccccc23)cc1 | n
O=C(CCSCc1ccccc1)NCc1ccco1 | n
Oc1[nH]c2ccccc2c1N=Nc1nc(Nc2ccccc2)nc(N2CCOCC2)n1 | -99
O=C1CCc2cc(S(=O)(=O)Nc3ccc(Br)cc3)cc3c2N1CC3 | n
CCOc1ccc2[nH]c(=O)c(CN3CCCN(C(=O)C4CC4)CC3)cc2c1 | -82.7
CO[C@@H]1[C@H](N(C)C(=O)c2ccccc2)C[C@H]2O[C@]1(C)n1c3ccccc3c3c4c(c5c6ccccc6n2c5c31)C(=O)NC4 | -84
Oc1ccc(O)c(Cc2nc3ccccc3s2)c1 | -93.2
CO[C@@H](CN(C)CC1CCOCC1)[C@@H](C)CN(C(=O)Nc1ccc(F)cc1)[C@H](C)CO | n
COc1cc2nc(-c3ccccc3)nc(N3CCCC3)c2cc1OC | n
CCn1nc(C)c(Cn2ccnc2-c2cc(OC)c3c(c2)OCO3)c1C | n
Cc1noc(C)c1C1CCCN1C(=O)Cn1nc(C(F)(F)F)cc1C (centres undefined) | n
Cc1ccc(-c2nc3c(s2)CN(S(=O)(=O)c2ccc(Cl)cc2)CC3)cc1 | n
COCC1CN(C(=O)CC2C=CCC2)Cc2nnn(C)c21 (centres undefined) | n
CC(C)CN1C[C@@H]2[C@@H](C1)C(=O)NC21CCN(C(=O)Nc2ccc(Cl)cc2)CC1 | -109.0
Cc1ccc2c(c1)C(=O)NCC1(CCN(C(=O)c3cnccn3)CC1)O2 | n
COc1ccc2c(c1)NC1(CCN(C(=O)Cc3ccc(C)cc3)CC1)c1cccn1-2 | n
Nc1nnc(-c2cccc(Cl)c2Cl)c(N)n1 | n
COc1cccc(-c2nc3c(s2)CN(S(=O)(=O)c2ccccc2C)CC3)c1 | -107
S=c1[nH]nc(-c2ccncc2)n1-c1cccc(Cl)c1 | n
Cc1ccc(-c2cc(C(F)(F)F)nn2-c2ccc(S(N)(=O)=O)cc2)cc1 | n
CO[C@@H]1CN(C)C(=O)c2cc(NC(=O)c3ccc(Oc4ccccc4)cc3)ccc2OC[C@@H](C)NC[C@@H]1C | -115.4
COc1cccc(NC(=O)NCC(c2cccnc2)c2c[nH]c3ccccc23)c1 (centres undefined) | n
CC(C)(C)c1cc(-c2csc(-c3ccc(Cl)cc3)n2)cc(C(C)(C)C)c1O | n
SMILES | Tg IFNy HTS
CN1CCN(S(=O)(=O)c2ccc(-c3cnc(N)c(C(=O)Nc4cccnc4)n3)cc2)CC1 | -71
O=C(NC1CC1)C1CNCCN1C(=O)c1cc(=O)nc2sccn12 (centres undefined) | n
OC(CN1CCNCC1)Cn1c2ccc(Br)cc2c2cc(Br)ccc21 (centres undefined) | -74
CC(C)(N)C(=O)N1CCCC(c2cc(Nc3cccc(F)c3)nc(-c3cccnc3)n2)C1 (centres undefined) | -82
CN1CCN(CCOc2ccc(C(=O)O)cc2)CC1 | n
Cc1cc2ncc(-c3ccccc3)nc2cc1C | n
C=C1/C(=C\C=C2/CCC[C@]3(C)[C@@H]([C@H](C)/C=C/C=C/C(O)(CC)CC)CC[C@@H]23)C[C@@H](O)C[C@@H]1O | n
CCCNC(=O)N(C)C[C@H]1Oc2cc(C#C[C@H](C)O)ccc2S(=O)(=O)N([C@@H](C)CO)C[C@@H]1C | n
COc1ccc(S(=O)(=O)N2CCc3nc(-c4ccc(C)cc4)sc3C2)cc1OC | n
C[C@H](O[C@H]1OCCN(Cc2n[nH]c(=O)[nH]2)[C@H]1c1ccc(F)cc1)c1cc(C(F)(F)F)cc(C(F)(F)F)c1 | -72.2
O=C(CNC1CCCCCC1)NCCc1ccc(F)cc1 | n
O=C(Cc1ccc(F)cc1)NCCc1c[nH]c2cccc(C3(O)CCOCC3)c12 | n
Cc1ccc(CNc2nc(-c3nnc(-c4cccc(C)c4)o3)nc3ccccc23)cc1 | n
COc1ccc(C2CCCN2CC(=O)Nc2ccc(-n3cnnn3)cc2)cc1OC (centres undefined) | n
COc1ccc(-c2nc3c(s2)CN(S(=O)(=O)c2cccc(F)c2)CC3)cc1OC | n
O=C(Nc1ccc(F)c(F)c1)c1c(O)c2ccccc2n(-c2ccccc2)c1=O | n
CN1C[C@H]2[C@@H](c3ccccc31)[C@H](CO)N2C(=O)C1CCOCC1 | n
c1ccc(-c2nnc(Sc3nc4ccccc4s3)c3ccccc23)cc1 | n
CC(C)c1ccc(NC(=O)C2CC(=O)N(CCc3c[nH]c4ccc(Cl)cc34)C2)cc1 (centres undefined) | n
CCCN1C(=O)NC(CC(=O)N2CCc3c(nc(C)nc3N(C)C)C2)C1=O (centres undefined) | n
NC(=O)C1Cc2ccccc2CN1S(=O)(=O)NCc1ccccc1 (centres undefined) | n
COc1ccccc1-c1nc(Cn2ccn3nc(-c4cccs4)cc3c2=O)c(C)o1 | n
Cc1ccc(-c2ncc(CN(Cc3ccccc3)Cc3cccc(C)n3)cn2)cc1 | -78.9
O=C(C1CCN(c2cncnc2N2CCOCC2)CC1)N1CCC(N2CCCCC2)CC1 | n
O=C(c1cn(-c2ccccc2)nn1)N1CCN(c2cnccn2)CC1 | n
O=C(C[C@H]1CC[C@H]2[C@@H](COC[C@H](O)CN2C(=O)c2cnccn2)O1)N1CCN(c2ccccc2)CC1 | n
